Results: PubChem BioAssay (NCI)
About 79,000 compounds went through this panel and 15% of them were active in at least one assay; those are over-represented in the sample as a whole. Rule as the data show it: active = growth inhibition above about 70%; inactive = the rest.

Experiments:
[1] = NCI Yeast Anticancer Drug Screen. Data for the rad50 strain (AID 155);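 also: 0% = growth of vehicle-only cultures of the same strain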; settings: S. cerevisiae rad50 strain growth inhibition; at 50.0 µM; stronger effect = higher value
Procedure, shortened: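 Vehicle-treated cultures provide the reference for the growth inhibition reported for compound-exposed, repair-deficient yeast.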

[2] = NCI Yeast Anticancer Drug Screen. Data for the mec2-1 strain (AID 157); settings: S. cerevisiae mec2-1 strain, at 50.0 µM, stronger effect = higher value
Procedure, shortened: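 Strain: mec2-1 (DNA repair/cell cycle alteration). Compound exposure, then growth measured; inhibition expressed relative to vehicle.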

[3] = NCI Yeast Anticancer Drug Screen. Data for the sgs1 mgt1 strain (AID 161);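 also: 0% = growth of cultures given vehicle only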; settings: S. cerevisiae sgs1 mgt1 strain, at 50.0 µM, stronger effect = higher value
Procedure, shortened: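 Mutant yeast exposed to compound; growth scored against vehicle-only wells.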

[4] = NCI Yeast Anticancer Drug Screen. Data for the cln2 rad14 strain (AID 165);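 also: 0% = growth equal to vehicle treated cultures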; settings: S. cerevisiae cln2 rad14 strain, at 50.0 µM, stronger effect = higher value
Procedure, shortened: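 Compounds are applied to the cln2 rad14 yeast strain, and growth is then compared with that of vehicle-treated cultures to give inhibition.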

[5] = NCI Yeast Anticancer Drug Screen. Data for the bub3 strain (AID 167); settings: S. cerevisiae bub3 mutant strain, at 50.0 µM, stronger effect = higher value
Procedure, shortened: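 Mutant yeast screening strain plus compound; vehicle-treated cultures serve as the 0% inhibition reference.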

[6] = NCI Yeast Anticancer Drug Screen. Data for the mlh1 rad18 strain (AID 175); settings: S. cerevisiae mlh1 rad18 strain growth inhibition; at 50.0 µM; stronger effect = higher value
Procedure, shortened: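 Read-out is yeast growth inhibition, calculated against vehicle-only controls. The compound was applied to a strain engineered with DNA damage repair alterations.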

Measured: growth inhibition

CC1(C)CC2(CC3(C1)SCCS3)SCCS2
inactive: [1] -11.2% | [2] -5.25% | [3] -8.8% | [4] 5.45% | [5] -5.8% | [6] 1.35%

Cc1cc2nc3ccc(=[N+](C)C)cc-3sc2cc1N
inactive: [1] -24.2% | [2] -39.8% | [3] -20.6% | [4] -14.2% | [5] -25.8% | [6] -24.1%

C1=C(c2ccccc2)CCCC1
inactive: [1] 17.1% | [2] 3.55% | [3] 4.2% | [4] 14.4% | [5] -9.4% | [6] 4.45%

O=c1/c(=C/c2ccco2)sc2nc3ccccc3n12
inactive: [1] 15.8% | [2] 5.35% | [3] 14.5% | [4] 29.8% | [5] 30.1% | [6] 20.4%

CC(=O)c1ccc(N=C2C(=O)Nc3ccccc32)cc1
inactive: [1] 28.9% | [2] 15.8% | [3] 10.4% | [4] 19.8% | [5] 9% | [6] 25.8%

N#Cc1c(N)nc(N)nc1Nc1ccc(Cl)cc1
inactive: [1] 13.6% | [2] -8.7% | [3] 9.25% | [4] 26.9% | [5] -5.8% | [6] 25.6%

O=C(C(=NC12CC3CC(CC(C3)C1)C2)NNc1ccc([N+](=O)[O-])cc1[N+](=O)[O-])C(Br)C(=O)c1ccccc1 (stereo not given)
inactive: [1] 47.2% | [2] 45.9% | [3] 56.2% | [4] 3.25% | [5] 51.5% | [6] 39.9%

CCOC(=O)c1csc(N)n1
inactive: [1] -24.5% | [2] 7.35% | [3] -15.1% | [4] -39.6% | [5] -9.7% | [6] -18.3%

N/C=N/OCc1ccccc1
inactive: [1] 10% | [2] 5.05% | [3] 9% | [4] 4.7% | [5] -3.75% | [6] 5.75%

CCC(CC)COC(=O)CC(CC(=O)OCC(CC)CC)C(=O)OCC(CC)CC
inactive: [1] -12.3% | [2] -4.85% | [3] 9.35% | [4] -20.1% | [5] 1.1% | [6] 24.6%

CCCC(=O)C(N)CC(C)C (stereo not given)
inactive: [1] -8.2% | [2] 5.4% | [3] 10.6% | [4] 1.15% | [5] 2.45% | [6] -4.15%

C=CCNC(=O)/C=C/C(=O)O
inactive: [1] -8.15% | [2] 6.85% | [3] 0.35% | [4] 4.45% | [5] 12.5% | [6] 6.15%

COC(=O)Nc1cc2c3c(c1)CCCN3CCC2
inactive: [1] -6.35% | [2] -4.05% | [3] -2.2% | [4] -10.2% | [5] 10.1% | [6] 1.8%

O=C(NN1C(=O)CS(=O)(=O)C1c1ccccc1F)c1ccncc1 (stereo not given)
inactive: [1] -8% | [2] -4.4% | [3] 8.3% | [4] -9.35% | [5] -0.1% | [6] 7.75%

COC(=O)C(Cc1ccccc1)NC(=O)C(CCC(=O)OCc1ccccc1)NC(=O)OC(C)(C)C (stereo not given)
inactive: [1] 30.9% | [2] 8.55% | [3] 19.8% | [4] 19.9% | [5] 31.4% | [6] 22%

O=C1OC(c2ccccc2)N(C(=O)c2ccccc2)C1Cc1ccc(OCc2ccccc2)cc1 (stereo not given)
inactive: [1] -30.5% | [2] -6.4% | [3] -5.65% | [4] -13.7% | [5] 0.95% | [6] 5.75%

O=S(=O)(/N=c1/ccc(NS(=O)(=O)c2ccccc2)cn1O)c1ccccc1
inactive: [1] 25.5% | [2] 3.8% | [3] 18.1% | [4] -23% | [5] 10.6% | [6] 14.6%

O=C(CCc1ccccc1CO)NCCc1ccccc1
inactive: [1] 52% | [2] 20.9% | [3] -18.1% | [4] 7.8% | [5] -34.1% | [6] 3.85%

CC(O)C1CCCCC1O (stereo not given)
inactive: [1] 5.15% | [2] -28.3% | [3] -2.85% | [4] -8.65% | [5] -9.6% | [6] -11.3%

Cc1nc2ccccc2[nH]1
inactive: [1] 3.8% | [2] -31.1% | [3] -4% | [4] 5.85% | [5] 3.45% | [6] 8.8%

O=[N+]([O-])c1ccc(C(O)(C#CCN2CCCC2)c2ccccc2)cc1 (stereo not given)
inactive: [1] 20.5% | [2] 11.9% | [3] -24.1% | [4] 10.2% | [5] 3.5% | [6] 12.7%

COc1ccc(CC2(Cc3ccc(OC)cc3)CCOC2=O)cc1
inactive: [1] -23.1% | [2] -31.9% | [3] -16.1% | [4] 1.2% | [5] 2.25% | [6] -31.4%

COc1ccc(N=C2SC(=N/N=c3\sc4ccccc4n3C)SC2=Nc2ccc(OC)cc2)cc1
inactive: [1] 4.15% | [2] -32.9% | [3] -2.9% | [4] -41.1% | [5] 28.9% | [6] -12.7%

C[N+](C)(C)N=C1CCCCC1
inactive: [1] 10.9% | [2] -3.6% | [3] -11.3% | [4] 7.5% | [5] -2.6% | [6] -16.8%

CC1CNC(=S)N(c2cccc3ccccc23)C1=O (stereo not given)
inactive: [1] -4.8% | [2] -1% | [3] -3.7% | [4] -5% | [5] -9.35% | [6] 4.2%

Cc1cnc(N)s1
inactive: [1] 3.8% | [2] -23.9% | [3] -7.8% | [4] -24.7% | [5] -11.2% | [6] 9.45%

N#CC(c1cccs1)C1CCCCC1 (stereo not given)
inactive: [1] 9.4% | [2] -0.5% | [3] 2.05% | [4] -11.8% | [5] 2.65% | [6] -1.3%

CCCCCCCOCC(=O)OC
inactive: [1] 3.6% | [2] -0.7% | [3] 2% | [4] -21.2% | [5] 10.2% | [6] 1.45%

CCOC(=O)C12CCC(=O)CC1(O)CCC1(C2)OCCCO1 (stereo not given)
inactive: [1] 10.1% | [2] -15.9% | [3] -17.9% | [4] -21.8% | [5] 10.9% | [6] 3.85%

O=C1c2ccccc2C(=O)N1/N=C\c1ccc(O)cc1
inactive: [1] 6.8% | [2] -3.6% | [3] 7.6% | [4] 12.9% | [5] 0.95% | [6] 33.5%

Cc1ccc(S(=O)(=O)OCC(C)C(c2ccccc2)c2ccccc2)cc1 (stereo not given)
inactive: [1] 7.45% | [2] 1.9% | [3] -4.55% | [4] -20.9% | [5] -3.3% | [6] 0.2%

CN=C(NC)C(c1ccccc1)c1ccccc1
inactive: [1] -0.5% | [2] -9.7% | [3] -5.7% | [4] -15.8% | [5] -5.8% | [6] -9.3%

CCCCCC[n+]1ccc(C(=O)c2ccccc2)cc1
inactive: [1] 34.9% | [2] -5.8% | [3] 19.9% | [4] 7.9% | [5] 0.45% | [6] 32.6%

Cc1ccc(N(C(=O)CC(=O)NN)C(=O)c2ccccc2Cl)cc1
inactive: [1] -12.4% | [2] -13.6% | [3] -8.25% | [4] 27% | [5] 4% | [6] -5.9%

Cc1ccc2nc[nH]c2c1
inactive: [1] 0.35% | [2] -21.9% | [3] -10.8% | [4] -11.4% | [5] 4.05% | [6] 14.6%
